Assay results published in PubChem BioAssay (NCATS).
Inconclusive results are not listed. Calls of active or inactive are those of the source. The call rests on the fitted dose curve; in most records, active means well fitted curve in the direction sought with a large enough effect; inconclusive means small, poorly fitted or top-dose-only effect, or another doubt; inactive means no such curve, though single readings can be large; an effect the other way counts as inactive or inconclusive.

Columns and labels:
[1] = qHTS of pediatric cancer cell lines to identify multiple opportunities for drug repurposing: Primary screen for RD cells (AID 1347104); further: nearly all actives have a fitted effect of over 55% in size; further: potency means the concentration at half of the fitted maximal effect;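 on activity change, negative = cytotoxic: plate controls were DMSO for no effect and bortezomib for full effect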
How it was run: (§1)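 Quantitative HTS format: each compound titrated (MIPE 11 points from 0.78 nM, NPC 8 points from 0.59 nM) onto cells plated 5 hours earlier. After 48 h at 37 degrees C, CellTiter-Glo luminescence was recorded.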

[2] = qHTS of pediatric cancer cell lines to identify multiple opportunities for drug repurposing: Primary screen for MG 63 (6-TG R) cells (AID 1347105); further: nearly all actives have a fitted effect of over 50% in size; further: potency means the concentration at half of the fitted maximal effect; on activity change, negative = cytotoxic: on the % scale 0 is the no-effect control and ±100 the full control effect
How it was run: as §1

[3] = qHTS of pediatric cancer cell lines to identify multiple opportunities for drug repurposing: Primary screen for control Hh wild type fibroblast cells (AID 1347106); further: nearly all actives have a fitted effect of over 55% in size; further: potency means the concentration at half of the fitted maximal effect;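 on activity change, negative = cytotoxic: series mostly up to about 46 µM; on the % scale 0 is the no-effect control and ±100 the full control effect; a drop in luminescence marks cytotoxicity and a rise apparent proliferation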
How it was run: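 Viability after 48 h compound treatment at 37C, 500-1,000 cells/well, read as ATP luminescence with CellTiter-Glo. Primary screens used 11-point (MIPE, 0.78 nM-46 µM) or 8-point (NPC, 0.59 nM-46 µM) final concentrations; follow-up screens used 11-point dilutions.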

[4] = qHTS of pediatric cancer cell lines to identify multiple opportunities for drug repurposing: Primary screen for Rh30 cells (AID 1347107); further: series mostly up to about 46 µM; on the % scale 0 is the no-effect control and ±100 the full control effect; nearly all actives have a fitted effect of over 75% in size
How it was run: (§2)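 Cells (500-1,000/well) rested 5 h, then received compounds for 48 h; metabolically active cells were measured by CellTiter-Glo luminescence. Final concentrations spanned up to 46 µM (MIPE, 11-point) or 0.59 nM-46 µM (NPC, 8-point) in primary screens, 11-point in follow-ups.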

[5] = qHTS of pediatric cancer cell lines to identify multiple opportunities for drug repurposing: Primary screen for Rh41 cells (AID 1347108);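 further: series mostly up to about 46 µM; luminescence drop marks cytotoxic hits; nearly all actives have a fitted effect of over 70% in size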
How it was run: as §1

[6] = qHTS of pediatric cancer cell lines to identify multiple opportunities for drug repurposing: Confirmatory screen for SK-N-MC cells (AID 1347111);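 further: potency means the concentration at half of the fitted maximal effect; cells exposed to compound for 48 h before the readout; nearly all actives have a fitted effect of over 70% in size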
How it was run: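 Seed 500-1,000 cells/well; rest 5 h at 37 degrees C. Pin-transfer compounds, 11-point titration. Incubate 48 h. Add CellTiter-Glo, 15 min RT, read luminescence.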

[7] = qHTS of pediatric cancer cell lines to identify multiple opportunities for drug repurposing: Confirmatory screen for LAN-5 cells (AID 1347113); further: potency means the concentration at half of the fitted maximal effect; nearly all actives have a fitted effect of over 65% in size
How it was run: as §2

[8] = qHTS of pediatric cancer cell lines to identify multiple opportunities for drug repurposing: Confirmatory screen for A673 cells (AID 1347110);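 further: potency means the concentration at half of the fitted maximal effect; cells exposed to compound for 48 h before the viability read; nearly all actives have a fitted effect of over 65% in size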
How it was run: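 Concentration-response curves came straight from titrations: 11 points (0.78 nM to 46 µM) for MIPE and several concentrations (0.59 nM to 46 µM) for NPC in primary, 11 points in follow-up. Readout: ATP luminescence at 48 h.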

[9] = qHTS of pediatric cancer cell lines to identify multiple opportunities for drug repurposing: Confirmatory screen for BT-12 cells (AID 1347112); further: potency means the concentration at half of the fitted maximal effect; nearly all actives have a fitted effect of over 55% in size
How it was run: as §2

[10] = qHTS of pediatric cancer cell lines to identify multiple opportunities for drug repurposing: Confirmatory screen for DAOY cells (AID 1347114); further: potency means the concentration at half of the fitted maximal effect; nearly all actives have a fitted effect of over 65% in size
How it was run: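 Viability measured as metabolically active cells via CellTiter-Glo luminescence following 48 hours of compound exposure, 11-point dilutions in confirmatory testing. 500-1,000 cells/well plated 5 hours before dosing; controls were DMSO and 2.3 µM bortezomib.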

CC(O)Cn1cnc2c1c(=O)n(C)c(=O)n2C (stereo not given)
inactive: Potency [1] | Potency [2] | Potency [3] | Potency [4] | Potency [5]

CCCN(CCc1cccs1)[C@H]1CCc2c(O)cccc2C1
inactive: Potency [1] | Potency [2] | Potency [3] | Potency [4] | Potency [5]

CCCCN1C[C@H](O)[C@@H](O)[C@H](O)[C@H]1CO
inactive: Potency [1] | Potency [2] | Potency [3] | Potency [4] | Potency [5]

Cc1cc(NS(=O)(=O)c2ccc(N)cc2)nc(C)n1
inactive: Potency [1] | Potency [2] | Potency [3] | Potency [4] | Potency [5]

c1ccc(CC2=NCCN2)cc1
inactive: Potency [1] | Potency [2] | Potency [3] | Potency [4] | Potency [5]

OC[C@H]1O[C@@H](Oc2ccc(O)cc2)[C@H](O)[C@@H](O)[C@@H]1O
inactive: Potency [1] | Potency [2] | Potency [3] | Potency [4] | Potency [5]

COc1ccc(C(=O)c2ccccc2O)c(O)c1
inactive: Potency [1] | Potency [2] | Potency [3] | Potency [4] | Potency [5]

CCCCC(CC)COC(=O)c1ccc(N(C)C)cc1 (stereo not given)
inactive: Potency [1] | Potency [2] | Potency [3] | Potency [4] | Potency [5]

CC(C)Nc1cccnc1N1CCN(C(=O)c2cc3cc(NS(C)(=O)=O)ccc3[nH]2)CC1
inactive: Potency [1] | Potency [2] | Potency [3] | Potency [4] | Potency [5]

CN1CCC(OC(c2ccccc2)c2ccccc2)CC1
inactive: Potency [1] | Potency [2] | Potency [3] | Potency [4] | Potency [5]

N=C(N)N1CCc2ccccc2C1
inactive: activity change, negative = cytotoxic [1] -9.62% [at 4.84 µM] | activity change, negative = cytotoxic [2] -18.3% [at 4.84 µM] | activity change, negative = cytotoxic [3] -9.54% [at 4.84 µM] | activity change, negative = cytotoxic [4] 7.74% [at 4.84 µM] | activity change, negative = cytotoxic [5] 1.21% [at 4.84 µM]

O=C(O)CCc1nc2ccccc2[nH]1
inactive: Potency [1] | Potency [2] | Potency [3] | Potency [4] | Potency [5]

O=C(O)C1(C(=O)O)CCC1.[NH2-].[NH2-].[Pt+2]
inactive: Potency [1] | Potency [2] | Potency [3] | Potency [4] | Potency [5]

O=C(Nc1ccc([N+](=O)[O-])cc1)Nc1ccc([N+](=O)[O-])cc1
inactive: Potency [1] | Potency [2] | Potency [3] | Potency [4] | Potency [5]

CC(=O)O[C@H]1C[C@@H]2CC[C@@H]3[C@H](CC[C@@]4(C)[C@H]3C[C@H]([N+]3(C)CCCCC3)[C@@H]4OC(C)=O)[C@@]2(C)C[C@@H]1N1CCCCC1
inactive: Potency [1] | Potency [2] | Potency [3] | Potency [4] | Potency [5]

CC1=C(C(=O)O)N2C(=O)[C@@H](NC(=O)[C@H](N)c3ccccc3)[C@H]2SC1
inactive: Potency [1] | Potency [2] | Potency [3] | Potency [4] | Potency [5]

CCN1CCCC(OC(=O)C(c2ccccc2)c2ccccc2)C1 (stereo not given)
inactive: Potency [1] | Potency [2] | Potency [3] | Potency [4] | Potency [5]

Cc1cc(C)cc(OCC2CNC(=O)O2)c1 (stereo not given)
inactive: Potency [1] | Potency [2] | Potency [3] | Potency [4] | Potency [5]

COc1cc(C(=S)N2CCOCC2)ccc1O
inactive: Potency [1] | Potency [2] | Potency [3] | Potency [4] | Potency [5]

CN(C)CCOC(c1ccc(Cl)cc1)c1ccccn1 (stereo not given)
inactive: Potency [1] | Potency [2] | Potency [3] | Potency [4] | Potency [5]

NC1CCN(c2nc3c(cc2F)c(=O)c(C(=O)O)cn3-c2ccc(F)cc2F)C1 (stereo not given)
inactive: Potency [1] | Potency [2] | Potency [3] | Potency [4] | Potency [5]

C#C[C@]1(O)CC[C@H]2[C@@H]3CCC4=CC(=O)CC[C@@H]4[C@H]3CC[C@@]21CC
inactive: Potency [1] | Potency [2] | Potency [3] | Potency [4] | Potency [5]

Cc1cccc(C)c1NC(=O)CN1CCCC1
inactive: Potency [1] | Potency [2] | Potency [3] | Potency [4] | Potency [5]

CCCCc1cc2ccccc2c(OCCN(C)C)n1
inactive: Potency [1] | Potency [2] | Potency [3] | Potency [4] | Potency [5]

N#CCC(=O)NN
inactive: Potency [1] | Potency [2] | Potency [3] | Potency [4] | Potency [5]

CCN(CC)CCOc1ccc2c(c1)C(=O)c1cc(OCCN(CC)CC)ccc1-2
inactive: Potency [2] | Potency [3] | Potency [4]
active: Potency [1] 21100 nM | Potency [6] 7370 nM | Potency [7] 11700 nM

O=C1C(O)=C(O)C(=O)C(O)=C1O
inactive: Potency [1] | Potency [2] | Potency [3] | Potency [4] | Potency [5]

C[C@H]1O[C@@H](O[C@H]2CC[C@@]3(C)[C@H](CC[C@@H]4[C@@H]3C[C@@H](O)[C@]3(C)[C@@H](C5=CC(=O)OC5)CC[C@]43O)C2)C[C@H](O)[C@@H]1O[C@H]1C[C@H](O)[C@H](O[C@H]2C[C@H](O)[C@H](O[C@@H]3O[C@H](CO)[C@@H](O)[C@H](O)[C@H]3O)[C@@H](C)O2)[C@@H](C)O1
active: Potency [1] 150 nM | Potency [2] 84.1 nM | Potency [3] 75 nM | Potency [8] 737 nM | Potency [6] 414 nM | Potency [9] 293 nM | Potency [7] 414 nM | Potency [10] 117 nM
inactive: Potency [4]
